About 11,000 (3.1%) of roughly 360,000 compounds were called active. Only a selection was taken, and actives are over-represented in it overall. Values without a mark were called inactive. Rule as the data show it: active = activity change below about -30%; inactive = the rest.
% is scaled to controls: 0 for no effect and ±100 for the full control effect.

Sequence of D(1A) dopamine receptor (Homo sapiens) (P21728 whole entry, looked up): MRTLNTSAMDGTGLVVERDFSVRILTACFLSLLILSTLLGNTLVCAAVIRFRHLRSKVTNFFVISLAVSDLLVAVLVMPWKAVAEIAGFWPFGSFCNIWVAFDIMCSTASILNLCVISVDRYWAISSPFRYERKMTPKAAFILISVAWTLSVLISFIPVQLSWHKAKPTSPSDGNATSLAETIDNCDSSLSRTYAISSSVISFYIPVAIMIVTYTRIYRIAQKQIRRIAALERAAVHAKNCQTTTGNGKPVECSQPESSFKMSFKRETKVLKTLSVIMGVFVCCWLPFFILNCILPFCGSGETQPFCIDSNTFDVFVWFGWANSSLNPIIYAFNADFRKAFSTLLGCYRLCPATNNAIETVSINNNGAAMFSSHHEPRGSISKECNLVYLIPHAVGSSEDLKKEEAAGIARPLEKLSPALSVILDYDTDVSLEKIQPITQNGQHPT

This experiment deals with D(1A) dopamine receptor (Homo sapiens) (UniProt P21728). Nature of the experiment: Antagonist of Human D 1 Dopamine Receptor: qHTS. The following applies: HEK293 TREx D1 cells, calcium flux, dopamine EC80; at 10 µM; active compounds read low. The source says:
Dopamine receptors (DARs) are involved in the etiology and/or therapy of a number of neuropsychiatric and endocrine disorders. For instance, all receptor-based antiparkinsonian drugs work via stimulating the […] DAR subtype whereas all FDA-approved antipsychotic agents are antagonists of this receptor. […] There are three different types of allosteric modulators that we are seeking, two of which will stimulate or augment receptor signaling, allosteric agonists and potentiators, while the third, allosteric antagonists, will attenuate receptor signaling. The present primary screening assay measures compound antagonism after an EC80 addition of dopamine by tracking calcium flux in a […], inducible Hek293 Trex D1 cell line. NIH Chemical Genomics Center [NCGC] NIH Molecular Libraries Probe Centers Network [MLPCN] MLPCN Grant: NS064831-01 Assay Submitter (PI): David Sibley
Freshly passaged cells are plated in 1536 well black, clear bottom plates at a density of 4000 cells/well in 3 ul of complete media containing 1x tetracycline inducer. After an overnight incubation at 30 C in 5% CO2, cells are loaded with 2 ul of the no wash Calcium Assay Kit (ABD Bioquest) and incubated at room temperature for 30 to 90 minutes. Agonist read: A 10 cycle (1 second/cycle) baseline measurement is taken and then the FDSS online 1536 pintool delivers 23 nl of compound library (as well as dopamine controls) to the plate. The plate is measured for kinetically at 1 cycle/sec for 180 seconds. Following the 180 second read, 1 ul of an EC80 (negative modulation assay) is delivered by an onboard pipette head. Measurements are taken kinetically for an additional 180 seconds.
On the technique in general: Quantitative high-throughput screening tests each substance at several concentrations.
Turning to `Cc1cccc(C(=O)Nc2ccc(-c3nc4ncccc4o3)cc2C)c1`, the activity change, negative = inhibition was -4.33%.

Take `CN(C(=O)c1cccc(OC2CCN(S(=O)(=O)N(C)C)CC2)c1)C1CCOC1` (stereo not given): the activity change, negative = inhibition was -17.2%.

As for `COc1ccc(CNC(=O)COC(=O)c2ccc(C)c(S(=O)(=O)N3CCOCC3)c2)cc1OC`, the activity change, negative = inhibition is 13.1%.

For the molecule `CN1CCN(c2oc(-c3ccc(COc4ccc(Cl)cc4)o3)nc2C#N)CC1`, the activity change, negative = inhibition is -30.2% (active).

As for `COc1ccc(C2CC(=O)NC(=O)C2)cc1`, the activity change, negative = inhibition was 6.98%.

`COc1ccc(Cl)cc1C(=O)OCC(=O)NCc1cccs1`: the activity change, negative = inhibition is -19.7%.

In the case of `Cc1cccc(NC(=O)N2CCN(C)c3ncccc32)c1C`, the activity change, negative = inhibition is -0.945%.

Take `O=C(Nc1ccccc1)O/N=C1/CCCc2occc21`: the activity change, negative = inhibition was 7.6%.

On to `CCOC(=O)c1scc(-c2ccccc2)c1S(=O)(=O)Nc1ccccc1F`, for which the activity change, negative = inhibition was -3.82%.

In the case of `CCOC(=O)c1nnn2c3ccccc3c(=O)n(C)c12`, the activity change, negative = inhibition is -10.2%.

Take `COc1ccc(C(=O)OCC(=O)Nc2cccc(C(C)=O)c2)cc1OC`: the activity change, negative = inhibition was -4.31%.

As to `COc1ccc(CNC(=O)c2ccc(NC(=O)N3CC4CCCN4c4ccccc43)cc2)cc1` (stereo not given), the activity change, negative = inhibition is 40.5%.

Take `COC(=O)c1scc(-c2ccccc2)c1S(=O)(=O)Nc1ccccc1`: the activity change, negative = inhibition is -7.67%.

For `CCCCN(CC)CCCNC(=O)c1nn(C)c2c1CSc1ccccc1-2`, the activity change, negative = inhibition was 13%.

Take `Fc1ccc2[nH]c3c(N4CCSCC4)ncnc3c2c1`: the activity change, negative = inhibition was -30.2% (active).

For `COc1ccc(C(=O)OCC(=O)Nc2ccc3[nH]c(=O)[nH]c3c2)c(OC)c1OC`, the activity change, negative = inhibition was -37.4% (active).

In the case of `CC(C)(C)c1cc(C(=O)NN)n(Cc2ccc(Cl)cc2Cl)n1`, the activity change, negative = inhibition is -27.8%.

For `O=C(Nc1cc(Cl)cc(Cl)c1)c1ccc2c(c1)N(Cc1cccc(Cl)c1)C(=O)c1ccccc1S2=O` (stereo not given), the activity change, negative = inhibition was -24%.

With `CC(=O)Nc1ccc(NS(=O)(=O)c2ccc3c(c2)NC(=O)CC(=O)N3)cc1`, the activity change, negative = inhibition is 19.3%.

Regarding `Cc1ccc(NC(=O)NC(=O)c2ccccc2)cc1F`, the activity change, negative = inhibition was -1.14%.

Take `Cc1ccc(C)c(N2CCN(CCCNC(=O)Nc3ccc(Cl)cc3)CC2)c1`: the activity change, negative = inhibition is -58.4% (active).

Consider `Cc1ccc2nc(NC3=NCN(CCc4ccccc4)CN3)nc(C)c2c1`, for which the activity change, negative = inhibition was 8.22%.

On to `CC(C)c1ccc(NC(=O)Cn2nnc(C(=O)NCCc3ccccc3)c2N)cc1`, for which the activity change, negative = inhibition is -8.95%.

For the molecule `Cc1ccc(NC(=O)c2ccc(CN3CC(=O)N4CCCCC4C3=O)cc2)c(Cl)c1` (stereo not given), the activity change, negative = inhibition was 1.45%.

Regarding `Oc1ccc(Cl)cc1C1C=C(c2ccc3c(c2)OCO3)NC(c2c(F)cccc2Cl)N1` (stereo not given), the activity change, negative = inhibition was -6.98%.

Take `O=C1OC(C(=O)Nc2cccc(Br)c2)Cc2ccccc21` (stereo not given): the activity change, negative = inhibition was 3.01%.

For `O=C(NCc1ccc(Cl)cc1)c1cc(=O)nc2sc(-c3ccccc3)nn12`, the activity change, negative = inhibition is 0.956%.

As to `CCOc1ccc(N2CC(c3nc4ccccc4n3CCOc3ccc(OC)cc3)CC2=O)cc1` (stereo not given), the activity change, negative = inhibition was -7.94%.

Consider `CCOc1cc(C(=S)N2CCOCC2)ccc1O`, for which the activity change, negative = inhibition was -0.874%.

With `COc1ccc(NC(=O)CCc2nnc3n(CC(C)C)c(=O)c4ccccc4n23)cc1OC`, the activity change, negative = inhibition is 12%.

As to `OCCC1CN(Cc2cnc(-c3ccccc3)s2)CCN1CCc1ccccc1` (stereo not given), the activity change, negative = inhibition is -3.13%.

`Cc1ccc(CNC(=O)Cn2c(=O)ccc3cc(S(=O)(=O)N4CCCC4)ccc32)cc1`: the activity change, negative = inhibition is 3.17%.

Consider `C/C(=C\C(=O)c1ccccc1)Nc1cccc(O)c1`, for which the activity change, negative = inhibition was -30.1% (active).

For the molecule `C=C1c2cc(CC)ccc2NC(=O)N1c1ccc(C)cc1`, the activity change, negative = inhibition is -37.2% (active).

Regarding `Cn1nnc(NC(=O)CSc2ncn[nH]2)n1`, the activity change, negative = inhibition is -31.7% (active).

On to `O=C(NCCc1c[nH]c2ccc(Cl)cc12)c1ccc([N+](=O)[O-])cc1`, for which the activity change, negative = inhibition is -40.2% (active).

Take `Cc1ccccc1NC(=O)Cn1cc(C(=O)c2cccs2)c2ccccc21`: the activity change, negative = inhibition was -14.9%.

Consider `CCOc1ccc(CCNC(=O)c2c(C)oc3ncn(C)c(=O)c23)cc1`, for which the activity change, negative = inhibition is 3.92%.

Turning to `CCOc1ccc(NC(=O)CSc2c3c(nc4ccccc24)CCCC3)cc1`, the activity change, negative = inhibition is -2.6%.

With `Cc1c(C(=O)NC(C)C2CC3CCC2C3)cccc1[N+](=O)[O-]` (stereo not given), the activity change, negative = inhibition was 18.8%.

As to `COc1ccccc1CNc1nc2ccc(Cl)cc2n2cnnc12`, the activity change, negative = inhibition is 31.1%.

Regarding `Cc1cc2c(s1)c1cnn(Cc3c(F)cccc3Cl)c(=O)c1n2C`, the activity change, negative = inhibition is 15.1%.

For `Cc1ccc(Cn2c(=O)n(CCCC(=O)NCc3ccccc3Cl)c(=O)c3ccccc32)cc1`, the activity change, negative = inhibition was 5.86%.

For `CCCCOC(=O)CSc1ncnc2sc3c(c12)CCC(C)C3` (stereo not given), the activity change, negative = inhibition was -2.54%.

As for `COc1cc2nc(SCC(=O)Nc3ccccc3F)n3nc(-c4ccccc4)nc3c2cc1OC`, the activity change, negative = inhibition is -6.83%.
